High-throughput results from PubChem BioAssay.
Bead autofluor – flagged as autofluorescent in microsphere protease counterscreen | compound autofluorescence counterscreen, microsphere flow cytometry; active compounds read high | fluorescence intensity (test concentration not listed) | 360,000 tested, 3.1% active | AID 624483; in the data active means fluorescence intensity above about 16000; inconclusive means no clear call, values can overlap the other calls
Anthrax LF inh2 – Bacillus anthracis LF protease inhibitors, primary screen, biochemical, multiplex microsphere, MLPCN library; Lethal factor (Bacillus anthracis), P15917; multiplex microsphere protease cleavage assay; inhibition, % at 10 µM; 360,000 tested, 0.12% active; AID 588501, 2011
Target sequence (P15917 whole entry, looked up): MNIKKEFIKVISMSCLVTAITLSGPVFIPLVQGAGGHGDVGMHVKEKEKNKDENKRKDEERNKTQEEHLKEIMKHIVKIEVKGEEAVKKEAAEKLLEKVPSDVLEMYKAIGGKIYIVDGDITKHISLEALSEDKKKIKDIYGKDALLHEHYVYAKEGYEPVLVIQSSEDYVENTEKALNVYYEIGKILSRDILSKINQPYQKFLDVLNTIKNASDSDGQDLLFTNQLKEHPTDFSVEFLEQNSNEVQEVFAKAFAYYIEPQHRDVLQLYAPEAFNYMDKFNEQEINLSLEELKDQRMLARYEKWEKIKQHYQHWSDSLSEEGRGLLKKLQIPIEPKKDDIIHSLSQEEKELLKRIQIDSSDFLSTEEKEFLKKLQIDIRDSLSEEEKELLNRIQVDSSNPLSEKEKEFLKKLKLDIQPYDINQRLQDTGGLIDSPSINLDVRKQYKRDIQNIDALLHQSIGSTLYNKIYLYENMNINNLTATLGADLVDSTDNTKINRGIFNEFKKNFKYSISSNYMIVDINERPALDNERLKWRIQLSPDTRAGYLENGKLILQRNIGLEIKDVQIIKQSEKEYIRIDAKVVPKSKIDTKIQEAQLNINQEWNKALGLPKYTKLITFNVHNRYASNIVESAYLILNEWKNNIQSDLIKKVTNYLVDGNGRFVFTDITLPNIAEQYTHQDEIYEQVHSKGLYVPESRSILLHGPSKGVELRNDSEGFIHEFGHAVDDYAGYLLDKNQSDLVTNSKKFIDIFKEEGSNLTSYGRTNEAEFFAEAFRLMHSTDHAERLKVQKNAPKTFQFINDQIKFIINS
BoNT-A LC inh2 – BoNT/A light chain protease inhibitors, primary screen, biochemical, flow cytometry, MLPCN library; Botulinum neurotoxin type A light chain protease (Clostridium botulinum A str. ATCC 3502); multiplex microsphere protease substrate cleavage; inhibition, % at 10 µM; 360,000 tested, 0.17% active; AID 588499, 2011
BoNT-F LC inh – BoNT/F light chain protease inhibitors, primary screen, biochemical, flow cytometry, MLPCN library; Multiplex microsphere protease cleavage assay; AID 588497, 2011; 360,000 tested, 0.22% active; inhibition, % at 10 µM; in the data active means inhibition above about 35%, passing the limit was not always enough; inconclusive means no clear call, values can overlap the other calls
BH1578 lux ind – inducers of Vibrio cholerae quorum light production without autoinducers, primary screen, BH1578 luxS cqsA deficient, single point; V. cholerae BH1578 lux reporter, luminescence, 6 h; activation, % at 18.7 µM; 350,000 tested, 0.16% active; in the data active means activation mostly above about 9.7%, no sharp cut-off; inconclusive means no clear call, values can overlap the other calls; inactive means mostly below about 3.7%
Each line names hits and unclear results; the compound was inactive in the other large screens; ! = not active in a repeat. Rows were chosen to be rich in hits. Some 3.5% of all compounds tested hit in one or more screens of this group. Unless noted, no stated cut-off is given here; in the data, active means inhibition above about 30%; inconclusive means no clear call, values can overlap the other calls; inactive means below that.

O=C(Nc1ccccc1)c1n[nH]c(Cn2cncn2)n1	Bead autofluor 23808
COC(=O)c1cnn(C(=O)c2cc(OC)ccc2Br)c1N	Bead autofluor 23297
CCN1CCN(c2ccc(NC(=O)c3cccc(F)c3)cc2Cl)CC1	none
O=C(COc1ccc2ccccc2c1)N1c2ccccc2Sc2ccccc21	Bead autofluor 22677
CC(=O)c1cccc(OCC(O)CN2CC=C(c3ccccc3)CC2)c1 (stereo unspecified)	Bead autofluor 19622, BoNT-A LC inh2 inconclusive
CC1CC(C)(C)N2C(=O)C3(Nc4ccccc4S3)c3cccc1c32 (stereo unspecified)	Bead autofluor 22846, BoNT-A LC inh2 inconclusive
CCCN(CCC)CCNS(=O)(=O)c1ccc2c(c1)oc(=O)n2C	Bead autofluor 22046, BoNT-A LC inh2 inconclusive
CCOC(=O)C1=C(COC(=O)c2ccco2)NC(=O)NC1CC (stereo unspecified)	none
CC(C)(C)S(=O)N1Cc2cc(C(=O)N3CCOCC3)nc(-c3cccc(Br)c3)c2[C@@H]1CCO (stereo partly specified)	none (no result: BH1578 lux ind)
Cc1ccccc1OCC(=O)Nc1ccc2c(c1)COC2=O	Bead autofluor 20173
CCC(=NCc1cccnc1)c1c(O)n(-c2ccccc2C)c(=O)[nH]c1=O	BoNT-F LC inh inconclusive
O=C(NCCCCCCNC(=O)c1ccc(Br)s1)c1ccc(Br)s1	Bead autofluor 23002
CCc1ccc(OCc2nnc(SCC(=O)N3CCOCC3)o2)cc1	none
CCOC(=O)C1CCN(C(=O)CSc2nc3ncccc3[nH]2)CC1	none
CCc1c(C)nc(N)nc1N1N=C1SCC(=O)OC	none
O=C1C(Cc2ccc(Br)cc2)SC(=Nc2ccccc2)N1c1ccccc1 (stereo unspecified)	BoNT-F LC inh 36
O=C(CSC(=S)N1CCCCC1)Nc1nc(-c2ccccc2)c(-c2ccccc2)o1	Bead autofluor 21247
Cc1ccc2[nH]c(=O)c(CN(CC3COCCO3)C(=O)Nc3ccccc3F)cc2c1 (stereo unspecified)	none
COc1ccc(S(=O)(=O)N2CCN=C2SCc2cccc(C)c2)cc1	none
CN1C(=O)C(Cc2nc3ccccc3c(=O)n2-c2ccccc2)c2ccccc21 (stereo unspecified)	Bead autofluor 19805, BoNT-A LC inh2 inconclusive
Cn1ccnc1SCC(=O)c1cccc(Br)c1	Bead autofluor 19955
CCOC(=O)c1nc(C)n(-c2ccc(Cl)cc2)n1	none
CCOC(=O)c1c(C)nc2c(c1-c1cc(OC)c(OC)c(OC)c1)C(=O)c1ccccc1-2	Bead autofluor 19026, BoNT-A LC inh2 inconclusive
CC(NC(=O)COc1ccccc1)C(=O)NCc1ccccc1Cl (stereo unspecified)	none (no result: Bead autofluor, Anthrax LF inh2, BoNT-A LC inh2, BoNT-F LC inh)
COc1ccc(-c2ccc(-c3nnn(CC(C)=O)n3)cc2)cc1	Bead autofluor 22673
CCCn1c(SCC(=O)N2CCCC2)nc2c1c(=O)n(C)c(=O)n2C	Bead autofluor 22149, BoNT-A LC inh2 inconclusive
COc1ccc(/C=C/C(=O)N2CCC(c3ccccc3)C2)cc1 (stereo unspecified)	none
O=C(Nc1nnc(C2CC2)s1)C1COc2ccccc2O1 (stereo unspecified)	none
CCOC(=O)Cn1c(=O)sc2ccccc21	Bead autofluor 23284
Cn1nc(C(=O)NCc2ccc(F)cc2)c2ccccc2c1=O	Bead autofluor 22634
COC(=O)/C=C/c1ccc(OC(=O)OC)c(OC(=O)OC)c1	none
O=C(Cn1nc(-c2ccccc2)ccc1=O)NCC1COCCO1 (stereo unspecified)	Bead autofluor 19171
[O-][N+](=C(c1ccccc1)c1ccccc1)c1ccccc1	none
COc1ccc(-c2ccnc3c(C#N)cnn23)cc1	none
CC(Oc1ccc2ccccc2c1)C(=O)NNC(=O)Nc1ccccc1F (stereo unspecified)	none
CS(=O)(=O)NCC(c1ccco1)N1CCN(c2ccc(F)cc2)CC1 (stereo unspecified)	none
CCOCCCN1C(=O)CN(C2CCCCC2)C(=O)C1c1ccc(OC)c(OC)c1 (stereo unspecified)	none
O=S(=O)(NCC(c1ccccc1)N1CCNCC1)c1ccc(Cl)cc1 (stereo unspecified)	Bead autofluor 21805
COC(=O)[C@H](Cc1ccccc1)NC(=O)N1CCN(Cc2ccccc2)CC1	Bead autofluor 23718
O=C(Cn1nc(-c2ccc(Cl)cc2)ccc1=O)NCC1COCCO1 (stereo unspecified)	none
Cc1cc(N=Nc2ccccc2)c(NCC(O)C(O)C(O)CO)cc1C (stereo unspecified)	none
CC(C)CNC(=S)NNC(=O)c1ccc(OC(F)F)cc1	Bead autofluor 23366
CCn1c(-c2nonc2NC(=O)c2ccccc2)nc2ccccc21	Bead autofluor 20786
CC(C)N=Cc1c(O)[nH]c2ccccc12	Bead autofluor 21450
Cc1nc2oc3c(NCC4CCCO4)ncnc3c2c2c1COC(C)(C)C2 (stereo unspecified)	Bead autofluor 22824
CC(=O)C1=CCC(c2ccccc2)N(S(=O)(=O)c2ccc(Cl)cc2)C1 (stereo unspecified)	none (no result: BH1578 lux ind)
Clc1ccc(OCCCc2nc(-c3cccnc3)no2)c(Cl)c1	Bead autofluor 21481
COc1ccc(N2Cc3ccc(OC)c(OC)c3C2=O)cc1	none
O=C(Nc1ccccc1F)N1CCCC1c1cccnc1 (stereo unspecified)	BoNT-A LC inh2 inconclusive, BoNT-F LC inh inconclusive
CC1(C)Cc2ccccc2-c2nnc(SCC(=O)N3CCc4ccccc43)n21	Bead autofluor 24428
CCOC(=O)c1nn(-c2ccc(Cl)cc2)c2nc(-c3ccc(C)cc3)c(C#N)c(=O)n12	none (no result: BH1578 lux ind)
C/C(=N\O)c1cc(Cl)cc(Cl)c1O	Anthrax LF inh2 34, BoNT-F LC inh inconclusive
COc1ccc(CC(=O)c2c(O)cc(O)cc2O)cc1OC	Bead autofluor 22635, BoNT-A LC inh2 inconclusive
CC1=CC(C)=Nc2ccc(C)cc2N1	Bead autofluor 18983!
COc1ccc(-c2cn3cc(C)ccc3n2)cc1OC	none
COc1ccc(S(=O)(=O)N(C)C[C@H]2Oc3c(NC(=O)c4ccncc4)cccc3C(=O)N([C@H](C)CO)C[C@@H]2C)cc1	none
CCOc1ccccc1NC(=O)C1CC2CCCC(C1)C2=O (stereo unspecified)	Bead autofluor 23703
O=C(CCc1ccccc1)Nc1cccnc1Cl	Anthrax LF inh2 inconclusive, BoNT-F LC inh 66
CC(=O)NC(C)C12CC3CC(CC(CC(=O)O)(C3)C1)C2 (stereo unspecified)	none
O=C(Nc1ccc(F)cc1F)N1CCCCC1c1cccnc1 (stereo unspecified)	Bead autofluor 22683, BoNT-A LC inh2 inconclusive
O=C(NCCOc1ccccc1)c1cccc(S(=O)(=O)N2CCN(Cc3ccccc3)CC2)c1	none
